The text below walks through data of publication PMC7862700, “An all-to-all approach to the identification of sequence-specific readers for epigenetic DNA modifications on cytosine”.

Holding throughout (assay): DAPPL (digital affinity profiling via proximity ligation, sequencing); 10 mM Tris-HCl pH 7.5, 50 mM NaCl, 1 mM DTT, 4% glycerol, room temperature, 30 min; GST-TFs on glutathione beads, 16-mer random dsDNA library, 0.1% formaldehyde crosslink after washing; high values mean tight binding
One test concerns the target T1, FLI1 (Homo sapiens, UniProt Q01543 1-452).
T1 sequence: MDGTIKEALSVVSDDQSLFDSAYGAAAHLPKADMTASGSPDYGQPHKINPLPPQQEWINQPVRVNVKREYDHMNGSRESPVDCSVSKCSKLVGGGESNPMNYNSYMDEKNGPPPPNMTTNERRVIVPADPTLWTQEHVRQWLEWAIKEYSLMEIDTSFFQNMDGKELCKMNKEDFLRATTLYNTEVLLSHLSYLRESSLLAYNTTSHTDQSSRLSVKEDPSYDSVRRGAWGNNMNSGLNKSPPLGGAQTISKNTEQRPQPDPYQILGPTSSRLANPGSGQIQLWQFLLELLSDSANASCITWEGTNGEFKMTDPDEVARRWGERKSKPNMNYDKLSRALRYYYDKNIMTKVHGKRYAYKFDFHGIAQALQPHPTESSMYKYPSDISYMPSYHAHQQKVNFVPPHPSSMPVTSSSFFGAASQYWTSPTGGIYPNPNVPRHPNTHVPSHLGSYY
As to conditions: protein: recombinant; tags: N-terminal GST; dsDNA, one strand shown. In a few lines:
(§1)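 Pools were built from human transcription factors expressed in yeast as GST fusions, captured on glutathione beads and DNA-barcoded, along with a tag-only sample. Incubation with 200 nmole of a 16-mer random double-stranded DNA library lasted 30 min at room temperature in Tris/NaCl/DTT/glycerol buffer, and was followed by washing, 0.1% formaldehyde crosslinking, proximity ligation, PCR amplification and Illumina NextSeq500 sequencing. Binding signal is the quotient of each hexamer's read frequency for a factor and its frequency for the tag-only sample.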

The target of the next test is T2, ELK1 (Homo sapiens, UniProt P19419 1-428).
T2 sequence: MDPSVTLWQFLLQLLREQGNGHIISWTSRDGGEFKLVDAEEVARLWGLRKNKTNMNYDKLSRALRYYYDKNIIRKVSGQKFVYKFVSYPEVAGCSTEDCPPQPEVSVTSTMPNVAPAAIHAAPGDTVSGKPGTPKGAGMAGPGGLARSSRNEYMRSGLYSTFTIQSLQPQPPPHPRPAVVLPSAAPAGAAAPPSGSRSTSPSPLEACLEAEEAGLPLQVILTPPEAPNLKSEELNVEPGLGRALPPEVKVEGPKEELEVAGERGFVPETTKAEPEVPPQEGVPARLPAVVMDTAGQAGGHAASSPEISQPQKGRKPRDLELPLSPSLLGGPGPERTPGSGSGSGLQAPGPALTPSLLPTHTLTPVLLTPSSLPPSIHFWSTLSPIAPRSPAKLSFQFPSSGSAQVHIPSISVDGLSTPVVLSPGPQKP
As to conditions: protein: recombinant; tags: N-terminal GST; dsDNA, one strand shown. The essentials: as §1

For the next test, the target named is T3, GABPA (Homo sapiens, UniProt Q06546 1-454).
T3 sequence: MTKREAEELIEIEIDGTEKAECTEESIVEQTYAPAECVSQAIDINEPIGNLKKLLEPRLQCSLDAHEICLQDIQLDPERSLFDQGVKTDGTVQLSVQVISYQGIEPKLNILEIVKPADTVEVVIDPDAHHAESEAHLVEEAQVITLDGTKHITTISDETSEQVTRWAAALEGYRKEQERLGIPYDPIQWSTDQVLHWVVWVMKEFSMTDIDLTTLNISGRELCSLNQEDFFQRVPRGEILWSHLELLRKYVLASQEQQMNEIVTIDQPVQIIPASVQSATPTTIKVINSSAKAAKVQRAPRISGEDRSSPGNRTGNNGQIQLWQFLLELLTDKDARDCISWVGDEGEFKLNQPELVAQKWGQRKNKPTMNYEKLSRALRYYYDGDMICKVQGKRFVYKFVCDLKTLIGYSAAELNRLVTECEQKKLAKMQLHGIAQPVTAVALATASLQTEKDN
As to conditions: protein: recombinant; tags: N-terminal GST; dsDNA, one strand shown. In a few lines:
as §1

The target in another test is T4, ERG (Homo sapiens, UniProt P11308 1-479).
T4 sequence: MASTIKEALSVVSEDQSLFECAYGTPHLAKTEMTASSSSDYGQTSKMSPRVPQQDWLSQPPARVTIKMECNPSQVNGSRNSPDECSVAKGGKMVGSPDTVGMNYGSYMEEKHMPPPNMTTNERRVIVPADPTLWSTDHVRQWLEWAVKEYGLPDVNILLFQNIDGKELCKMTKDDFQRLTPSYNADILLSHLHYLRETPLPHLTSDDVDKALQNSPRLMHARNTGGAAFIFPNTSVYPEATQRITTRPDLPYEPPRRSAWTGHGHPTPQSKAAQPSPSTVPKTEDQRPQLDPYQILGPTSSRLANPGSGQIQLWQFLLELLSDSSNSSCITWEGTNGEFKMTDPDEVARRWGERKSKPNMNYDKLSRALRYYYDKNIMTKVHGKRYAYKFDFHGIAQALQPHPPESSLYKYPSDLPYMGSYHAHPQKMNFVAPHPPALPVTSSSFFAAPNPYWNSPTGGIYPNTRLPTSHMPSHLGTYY
As to conditions: protein: recombinant; tags: N-terminal GST; dsDNA, one strand shown. The essentials:
as §1

A further test concerns the target ELF1 (Homo sapiens, UniProt P32519 1-619). As to conditions: protein: recombinant; tags: N-terminal GST; dsDNA, one strand shown. The essentials: as §1
The next test concerns the target T5, EHF (Homo sapiens, UniProt Q9NZC4 1-300).
T5 sequence: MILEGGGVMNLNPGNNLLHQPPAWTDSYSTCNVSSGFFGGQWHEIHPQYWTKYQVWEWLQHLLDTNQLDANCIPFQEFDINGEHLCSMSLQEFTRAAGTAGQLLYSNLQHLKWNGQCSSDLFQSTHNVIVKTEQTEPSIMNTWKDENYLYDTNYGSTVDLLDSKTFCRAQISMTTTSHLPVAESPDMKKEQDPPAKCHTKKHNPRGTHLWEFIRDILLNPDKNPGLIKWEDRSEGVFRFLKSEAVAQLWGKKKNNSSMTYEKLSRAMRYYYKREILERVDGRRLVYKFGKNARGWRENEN
As to conditions: protein: recombinant; tags: N-terminal GST; dsDNA, one strand shown. The essentials: as §1

The target of the next test is SPI1 (Homo sapiens, UniProt P17947 1-270). The conditions noted are these: protein: recombinant; tags: N-terminal GST; dsDNA, one strand shown. In a few lines: as §1
The next test has as its target SPIB (Homo sapiens, UniProt Q01892 1-262). The conditions noted are these: protein: recombinant; tags: N-terminal GST; dsDNA, one strand shown. In a few lines:
as §1

For the next test, the target named is T6, ELK3 (Homo sapiens, UniProt P41970 1-407).
T6 sequence: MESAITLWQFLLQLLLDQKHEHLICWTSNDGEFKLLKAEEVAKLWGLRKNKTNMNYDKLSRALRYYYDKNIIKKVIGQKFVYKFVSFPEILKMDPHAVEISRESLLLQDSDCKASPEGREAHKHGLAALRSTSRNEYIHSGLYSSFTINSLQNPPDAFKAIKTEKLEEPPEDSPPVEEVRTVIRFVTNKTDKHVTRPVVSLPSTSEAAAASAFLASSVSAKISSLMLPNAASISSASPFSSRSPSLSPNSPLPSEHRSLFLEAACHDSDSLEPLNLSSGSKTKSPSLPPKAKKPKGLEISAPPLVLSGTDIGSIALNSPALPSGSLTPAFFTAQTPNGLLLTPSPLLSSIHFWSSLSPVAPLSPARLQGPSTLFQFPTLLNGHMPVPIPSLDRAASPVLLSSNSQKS
As to conditions: protein: recombinant; tags: N-terminal GST; dsDNA, one strand shown. The essentials:
as §1

A further test deals with T7, FEV (Homo sapiens, UniProt Q99581 1-238).
T7 sequence: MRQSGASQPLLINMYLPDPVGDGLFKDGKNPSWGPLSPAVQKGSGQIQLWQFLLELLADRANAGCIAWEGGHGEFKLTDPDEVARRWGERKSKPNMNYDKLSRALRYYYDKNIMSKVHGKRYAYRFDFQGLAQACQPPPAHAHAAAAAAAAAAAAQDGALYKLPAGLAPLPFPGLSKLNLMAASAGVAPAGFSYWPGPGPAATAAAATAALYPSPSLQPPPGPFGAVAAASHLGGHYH
The conditions noted are these: protein: recombinant; tags: N-terminal GST; dsDNA, one strand shown. In a few lines: as §1

The target of another test is ETV5 (Homo sapiens, UniProt P41161 1-510). The conditions noted are these: protein: recombinant; tags: N-terminal GST; dsDNA, one strand shown. The essentials:
as §1

For another test, the target named is HSF1 (Homo sapiens, UniProt Q00613 1-529). The conditions noted are these: protein: recombinant; tags: N-terminal GST; chain copies: 3; dsDNA, one strand shown. In a few lines: as §1
HSF1, sequence (Q00613 whole entry): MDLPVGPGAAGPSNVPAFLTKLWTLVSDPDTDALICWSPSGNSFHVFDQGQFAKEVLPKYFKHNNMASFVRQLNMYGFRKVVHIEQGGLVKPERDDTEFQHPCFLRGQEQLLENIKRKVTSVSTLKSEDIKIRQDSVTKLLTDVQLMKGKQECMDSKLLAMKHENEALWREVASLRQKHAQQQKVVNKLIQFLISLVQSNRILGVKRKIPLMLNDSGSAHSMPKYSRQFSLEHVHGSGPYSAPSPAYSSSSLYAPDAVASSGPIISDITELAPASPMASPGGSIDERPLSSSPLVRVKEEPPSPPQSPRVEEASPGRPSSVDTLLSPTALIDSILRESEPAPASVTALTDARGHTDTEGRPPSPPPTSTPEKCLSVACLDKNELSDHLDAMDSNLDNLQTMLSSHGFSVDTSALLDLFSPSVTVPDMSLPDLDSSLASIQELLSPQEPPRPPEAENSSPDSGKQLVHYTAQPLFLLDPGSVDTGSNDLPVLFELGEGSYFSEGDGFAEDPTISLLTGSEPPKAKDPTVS
The target of another test is T8, SPIC (Homo sapiens, UniProt Q8N5J4 1-248).
T8 sequence: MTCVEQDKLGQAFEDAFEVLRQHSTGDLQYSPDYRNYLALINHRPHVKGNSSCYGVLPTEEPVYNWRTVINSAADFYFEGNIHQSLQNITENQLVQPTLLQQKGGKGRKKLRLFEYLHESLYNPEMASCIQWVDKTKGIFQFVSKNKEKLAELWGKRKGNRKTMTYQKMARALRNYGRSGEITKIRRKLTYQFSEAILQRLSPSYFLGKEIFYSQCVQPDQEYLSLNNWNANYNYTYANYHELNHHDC
The conditions noted are these: protein: recombinant; tags: N-terminal GST; dsDNA, one strand shown. The essentials: as §1

Another test deals with ELF4 (Homo sapiens, UniProt Q99607 1-663). The conditions noted are these: protein: recombinant; tags: N-terminal GST; dsDNA, one strand shown. In a few lines:
as §1

A further test addresses T9, ELK4 (Homo sapiens, UniProt P28324-2 1-405).
T9 sequence: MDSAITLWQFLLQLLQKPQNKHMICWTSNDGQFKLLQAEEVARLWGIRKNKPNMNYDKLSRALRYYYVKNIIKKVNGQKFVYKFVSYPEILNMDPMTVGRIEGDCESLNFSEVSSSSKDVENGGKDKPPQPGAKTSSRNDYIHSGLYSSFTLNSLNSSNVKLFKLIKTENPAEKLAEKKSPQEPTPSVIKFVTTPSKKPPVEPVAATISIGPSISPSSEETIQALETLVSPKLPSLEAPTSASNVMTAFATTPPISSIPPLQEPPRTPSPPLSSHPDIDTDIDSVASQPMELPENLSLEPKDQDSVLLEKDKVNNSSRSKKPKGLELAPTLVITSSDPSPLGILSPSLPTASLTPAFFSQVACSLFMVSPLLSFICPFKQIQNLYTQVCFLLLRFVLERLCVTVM
The conditions noted are these: protein: recombinant; tags: N-terminal GST; dsDNA, one strand shown. The essentials: as §1

The target in another test is T10, ETV2 (Homo sapiens, UniProt O00321 1-342).
T10 sequence: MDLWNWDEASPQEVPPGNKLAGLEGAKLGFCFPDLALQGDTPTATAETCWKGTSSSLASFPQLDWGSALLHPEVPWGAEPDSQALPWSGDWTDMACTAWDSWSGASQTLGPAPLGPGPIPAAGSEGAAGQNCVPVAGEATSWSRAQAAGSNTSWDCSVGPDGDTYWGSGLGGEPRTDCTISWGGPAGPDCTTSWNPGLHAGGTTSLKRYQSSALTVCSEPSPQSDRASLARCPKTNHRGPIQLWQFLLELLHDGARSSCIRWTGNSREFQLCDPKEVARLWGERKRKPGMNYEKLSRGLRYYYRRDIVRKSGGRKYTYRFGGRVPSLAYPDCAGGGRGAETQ
The conditions noted are these: protein: recombinant; tags: N-terminal GST; dsDNA, one strand shown. The essentials: as §1

The next test has as its target T11, ELF3 (Homo sapiens, UniProt P78545 1-371).
T11 sequence: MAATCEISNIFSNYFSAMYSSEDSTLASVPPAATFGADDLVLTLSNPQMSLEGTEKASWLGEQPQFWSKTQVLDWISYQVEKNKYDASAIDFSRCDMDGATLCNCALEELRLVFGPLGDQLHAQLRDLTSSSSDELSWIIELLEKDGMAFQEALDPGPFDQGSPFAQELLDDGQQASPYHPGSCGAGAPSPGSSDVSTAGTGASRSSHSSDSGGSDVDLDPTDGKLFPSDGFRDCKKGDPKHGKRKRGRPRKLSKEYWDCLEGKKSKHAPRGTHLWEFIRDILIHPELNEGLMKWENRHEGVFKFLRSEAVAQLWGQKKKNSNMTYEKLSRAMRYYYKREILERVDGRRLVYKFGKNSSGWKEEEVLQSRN
As to conditions: protein: recombinant; tags: N-terminal GST; dsDNA, one strand shown. In a few lines:
as §1

The target in the next test is CRX (Homo sapiens, UniProt O43186 1-299). The conditions noted are these: protein: recombinant; tags: N-terminal GST; dsDNA, one strand shown. In a few lines: as §1
CRX, sequence (O43186 whole entry): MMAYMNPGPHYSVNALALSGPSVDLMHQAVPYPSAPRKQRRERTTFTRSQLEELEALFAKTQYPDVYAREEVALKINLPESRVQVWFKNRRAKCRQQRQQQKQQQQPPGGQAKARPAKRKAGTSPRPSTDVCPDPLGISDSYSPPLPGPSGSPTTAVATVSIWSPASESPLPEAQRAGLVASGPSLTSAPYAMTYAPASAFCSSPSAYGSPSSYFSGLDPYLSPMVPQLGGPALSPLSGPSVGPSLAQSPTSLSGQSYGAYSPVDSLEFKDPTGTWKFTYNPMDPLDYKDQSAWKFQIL
The target of another test is ETV1 (Homo sapiens, UniProt P50549 1-477). The conditions noted are these: protein: recombinant; tags: N-terminal GST; dsDNA, one strand shown. In a few lines:
as §1

ELF1, sequence (P32519 whole entry): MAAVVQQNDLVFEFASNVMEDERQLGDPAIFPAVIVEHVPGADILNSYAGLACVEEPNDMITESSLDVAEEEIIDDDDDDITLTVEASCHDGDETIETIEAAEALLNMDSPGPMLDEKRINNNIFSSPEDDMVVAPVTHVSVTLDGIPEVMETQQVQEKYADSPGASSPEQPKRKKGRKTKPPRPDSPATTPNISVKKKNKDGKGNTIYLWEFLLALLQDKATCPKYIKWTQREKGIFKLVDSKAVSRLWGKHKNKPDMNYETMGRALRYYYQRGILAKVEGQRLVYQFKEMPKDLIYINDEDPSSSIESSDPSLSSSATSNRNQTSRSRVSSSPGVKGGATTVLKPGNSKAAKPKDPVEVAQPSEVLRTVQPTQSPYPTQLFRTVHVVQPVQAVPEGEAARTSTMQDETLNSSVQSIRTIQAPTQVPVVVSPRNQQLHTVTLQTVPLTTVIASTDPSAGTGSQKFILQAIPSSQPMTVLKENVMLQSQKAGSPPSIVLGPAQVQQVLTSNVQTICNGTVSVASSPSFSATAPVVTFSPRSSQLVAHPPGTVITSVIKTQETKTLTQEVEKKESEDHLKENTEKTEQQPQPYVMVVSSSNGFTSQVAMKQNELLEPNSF
SPIB, sequence (Q01892 whole entry): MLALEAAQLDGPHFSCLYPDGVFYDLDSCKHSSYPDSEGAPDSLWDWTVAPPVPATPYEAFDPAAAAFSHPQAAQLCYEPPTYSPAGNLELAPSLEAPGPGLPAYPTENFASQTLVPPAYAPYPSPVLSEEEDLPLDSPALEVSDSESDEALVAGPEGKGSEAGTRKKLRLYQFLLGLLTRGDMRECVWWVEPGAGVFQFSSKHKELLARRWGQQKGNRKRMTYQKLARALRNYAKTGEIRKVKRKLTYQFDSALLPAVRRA
ETV1, sequence (P50549 whole entry): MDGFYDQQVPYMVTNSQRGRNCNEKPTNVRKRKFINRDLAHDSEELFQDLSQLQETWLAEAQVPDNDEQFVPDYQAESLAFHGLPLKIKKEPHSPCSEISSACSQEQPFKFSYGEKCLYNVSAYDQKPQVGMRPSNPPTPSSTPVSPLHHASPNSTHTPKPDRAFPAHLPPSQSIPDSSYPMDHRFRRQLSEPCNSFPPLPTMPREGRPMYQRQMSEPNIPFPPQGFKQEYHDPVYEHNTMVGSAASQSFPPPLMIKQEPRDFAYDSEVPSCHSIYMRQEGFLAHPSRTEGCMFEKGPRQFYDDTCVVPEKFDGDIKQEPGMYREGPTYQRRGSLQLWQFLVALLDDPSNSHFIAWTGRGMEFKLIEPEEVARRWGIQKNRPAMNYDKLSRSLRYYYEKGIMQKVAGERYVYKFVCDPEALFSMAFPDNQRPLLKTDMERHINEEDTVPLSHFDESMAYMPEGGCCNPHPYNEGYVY
ETV5, sequence (P41161 whole entry): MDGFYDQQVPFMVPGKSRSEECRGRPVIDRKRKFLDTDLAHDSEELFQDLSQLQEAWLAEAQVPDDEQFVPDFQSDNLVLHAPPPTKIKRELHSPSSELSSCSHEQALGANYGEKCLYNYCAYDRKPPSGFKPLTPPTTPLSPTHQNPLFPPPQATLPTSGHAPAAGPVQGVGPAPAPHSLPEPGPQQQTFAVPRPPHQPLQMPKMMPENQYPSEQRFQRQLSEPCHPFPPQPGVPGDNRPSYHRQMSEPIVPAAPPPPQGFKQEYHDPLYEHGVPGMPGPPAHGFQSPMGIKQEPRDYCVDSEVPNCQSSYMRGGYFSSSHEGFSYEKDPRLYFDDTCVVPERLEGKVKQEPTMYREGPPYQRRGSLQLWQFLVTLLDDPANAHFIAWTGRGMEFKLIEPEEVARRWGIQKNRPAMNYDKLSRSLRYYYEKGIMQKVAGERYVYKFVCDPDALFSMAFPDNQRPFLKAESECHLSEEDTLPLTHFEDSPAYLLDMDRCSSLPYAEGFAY
ELF4, sequence (Q99607 whole entry): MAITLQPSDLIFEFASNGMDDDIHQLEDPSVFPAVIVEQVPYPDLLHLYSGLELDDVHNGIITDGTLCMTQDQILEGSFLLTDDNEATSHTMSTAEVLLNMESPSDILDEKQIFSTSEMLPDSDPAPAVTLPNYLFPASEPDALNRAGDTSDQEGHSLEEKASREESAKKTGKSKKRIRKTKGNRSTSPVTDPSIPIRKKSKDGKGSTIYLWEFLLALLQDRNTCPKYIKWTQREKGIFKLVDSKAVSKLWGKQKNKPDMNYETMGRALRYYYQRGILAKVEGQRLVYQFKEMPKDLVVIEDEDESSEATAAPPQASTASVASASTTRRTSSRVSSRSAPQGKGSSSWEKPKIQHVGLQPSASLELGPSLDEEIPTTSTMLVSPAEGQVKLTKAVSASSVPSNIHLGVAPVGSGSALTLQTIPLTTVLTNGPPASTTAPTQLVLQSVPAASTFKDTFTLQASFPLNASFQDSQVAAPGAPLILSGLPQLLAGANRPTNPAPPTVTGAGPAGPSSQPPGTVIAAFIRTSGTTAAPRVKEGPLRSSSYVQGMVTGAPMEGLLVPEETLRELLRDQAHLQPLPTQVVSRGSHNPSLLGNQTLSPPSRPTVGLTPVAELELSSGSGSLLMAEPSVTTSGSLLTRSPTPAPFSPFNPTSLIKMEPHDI

CTCATA: the binding signal with FLI1 is 1.39 fold enrichment (6-mer frequency, TF over GST control); with ELK1, 1.48 fold enrichment (6-mer frequency, TF over GST control); with GABPA, 1.36 fold enrichment (6-mer frequency, TF over GST control); in the test with ERG, 1.3 fold enrichment (6-mer frequency, TF over GST control); in the test with ELF1, 1.38 fold enrichment (6-mer frequency, TF over GST control); in the test with EHF, 1.27 fold enrichment (6-mer frequency, TF over GST control). Besides, the binding signal is 1.43 fold enrichment (6-mer frequency, TF over GST control) in the test with SPI1; 1.48 fold enrichment (6-mer frequency, TF over GST control) with SPIB; 1.34 fold enrichment (6-mer frequency, TF over GST control) with ELK3; 1.29 fold enrichment (6-mer frequency, TF over GST control) in the test with FEV; 1.37 fold enrichment (6-mer frequency, TF over GST control) with ETV5; 1.25 fold enrichment (6-mer frequency, TF over GST control) with HSF1. For the same sequence, the binding signal with SPIC was 1.46 fold enrichment (6-mer frequency, TF over GST control); in the test with ELF4, 1.41 fold enrichment (6-mer frequency, TF over GST control); with ELK4 it was 1.35 fold enrichment (6-mer frequency, TF over GST control); with ETV2, 1.44 fold enrichment (6-mer frequency, TF over GST control); with ELF3, 1.34 fold enrichment (6-mer frequency, TF over GST control); with CRX, 1.38 fold enrichment (6-mer frequency, TF over GST control). In the test with ETV1, the binding signal is 1.39 fold enrichment (6-mer frequency, TF over GST control).
